# Assay outcomes: PubChem, National Center for Advancing Translational Sciences (NCATS)
# Lamin A splicing: changes lamin A minigene splicing in HeLa cells | 0.01% of 200,000 active | Potency, µM (titrated, usually from 46.1 µM), for the others: at the top dose ratio change, negative = inhibition, most hits filed as inhibitors | HeLa LMNA splicing GFP/RFP minigene ratio, 48 h | AID 1487; active means well fitted inhibition curve with a large enough effect in the signal ratio, with a control signal flat, not every such curve was filed as active; inconclusive means small, poorly fitted or top-dose-only effect, or effect the other way, or a change in a side signal; the % refers to the signal ratio
#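 S3 HeLa stable clones carrying a lamin A-EGFP splicing minigene plus DsRed2 were seeded at 600 cells/well in Opti-MEM with 2% FBS, pin-dosed and incubated 48 h at 37°C. Acumen cytometry (488 nm) gave the GFP/RFP total-intensity ratio.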
# HPGD block: HPGD (human) dehydrogenase inhibition. P15428. purified HPGD, NADH fluorescence kinetic, PGE2 substrate. Potency, µM, for inactives: at the top dose activity change, negative = inhibition, actives largely listed as inhibitors. 4.3% of 150,000 active. AID 894; active means well fitted inhibition curve with a large enough effect, not every such curve was filed as active; inconclusive means small, poorly fitted or top-dose-only effect, or another doubt; inactive means no such curve, though single readings can be large or run the other way
# Target sequence (P15428 whole entry, looked up): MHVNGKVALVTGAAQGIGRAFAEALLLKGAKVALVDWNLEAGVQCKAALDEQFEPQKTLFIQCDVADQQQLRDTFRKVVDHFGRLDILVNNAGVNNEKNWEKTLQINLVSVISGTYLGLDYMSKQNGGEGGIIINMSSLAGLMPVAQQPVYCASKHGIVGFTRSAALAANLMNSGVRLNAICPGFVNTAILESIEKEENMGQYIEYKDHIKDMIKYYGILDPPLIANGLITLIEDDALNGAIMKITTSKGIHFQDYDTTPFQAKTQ
#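 NADH formation kinetics: reaction with 30 uM PGE2 and 1 mM NAD+ (final), 20 nM enzyme, Tris-HCl pH 8 with Tween 20, after 15 min compound preincubation at room temperature. Fluorescence change, last versus first of five reads.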
# IMPase Li inh: IMPase inhibition in cells with lithium potentiation. CHO-M1 cells, IP1 TR-FRET (IP-One), carbachol + lithium. Potency, µM (highest dose often 59.4 µM), for inactives: top-dose activity, negative = IMPase inhibition, hits mostly inhibitors. 0.35% of 210,000 active;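 further: IP1 builds up when IMPase is blocked and the TR-FRET signal falls; plate controls were basal vehicle for no effect and high inhibitor control for full effect; nearly all actives have a fitted effect of over 50% in size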
#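 Test compounds were applied to CHO-M1 cells previously cultured for 16–30 h at 2000 per well. A small lithium amount accompanied them; after 30 min at 37C, IP1 was quantified by TR-FRET.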
# Luc counter: counter-screen: inhibitors of Kinase-Glo firefly luciferase; Kinase-Glo luciferase, ATP luminescence, 8 min; 0.28% of 200,000 active; Potency, µM (highest dose often 38.3 µM), without a hit: at the top dose activity change, negative = inhibition, actives largely listed as inhibitors; further: nearly all actives have a fitted effect of over 60% in size
#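 Kinase-Glo luciferase light output from ATP and luciferin was measured with 10 uM ATP, within the enzyme's linear range. Buffer: 50 mM imidazole pH 7.2, 50 mM KCl, 7 mM MgCl2, 0.01% Tween 20, 0.05% BSA; luminescence read after 8 min at ambient temperature.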
# ALDH1A1 block: blocks purified human ALDH1A1 activity; P00352; Purified ALDH1A1, NADH fluorescence, propionaldehyde substrate; Potency, µM (top dose mostly 75.3 µM), inactives show at the highest dose activity, negative = inhibition, most hits filed as inhibitors; 7.3% of 220,000 active; AID 1030; active means well fitted inhibition curve with a large enough effect, not every such curve was filed as active; inconclusive means small, poorly fitted or top-dose-only effect, or another doubt; inactive means no such curve, though single readings can be large or run the other way;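 further: plate controls were no enzyme wells and a reference inhibitor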
# An asterisk follows results filed as active; ? = inconclusive; nt = no result given; [ ] = another dose, or the depositor's remark. Rows were chosen to be rich in hits. Some 9% of all compounds tested hit in one or more screens of this group. Unless noted, the call rests on the fitted dose curve; in most records, active means well fitted curve in the direction sought with a large enough effect; inconclusive means small, poorly fitted or top-dose-only effect, or another doubt; inactive means no such curve, though single readings can be large; an effect the other way counts as inactive or inconclusive. Unless noted, on the % scale 0 is the no-effect control and ±100 the full control effect; potency means the concentration at half of the fitted maximal effect.
SMILES,Lamin A splicing,HPGD block,IMPase Li inh,Luc counter,ALDH1A1 block
Cc1c(NC(=O)COC(=O)COc2ccc(Nc3ccccc3)cc2)c(=O)n(-c2ccccc2)n1C,nt,nt,13.0%,-0.2%,22.4µM*
COC(=O)C(C)n1cnc2c(nnn2Cc2ccc(Cl)cc2)c1=O (stereo not given),7.7%,28.2µM*,14.8%[38.3 µM],-1.7%,-4.6%
O=C(Nc1ccc(Cl)cc1C(=O)NCC1CCCO1)c1ccc(Cl)cc1Cl (stereo not given),-5.5%,-1.0%,6.0%,5.0%,2.6%
CCN(CC)c1ccc(NC(=O)CCS(=O)(=O)c2cc3c(cc2Cl)NC(=O)CO3)c(C)c1,-22.6%[46 µM],nt,nt,nt,nt
Cc1ccc2c(c1)N(C(=O)N1CCC(C(=O)NC3CCCCCC3)CC1)CC(C)O2 (stereo not given),-0.8%[46 µM],nt,nt,nt,nt
CC(C)(C)OC(=O)N[C@@H](Cc1ccccc1)c1nnc(SCC(=O)O)o1,9.9%,-0.8%,3.1%[38.3 µM],-5.6%,1.2%
COc1ccc(N2C(C)=CS/C2=C(/C#N)c2nnc(N3CCOCC3)n2-c2ccccc2)cc1,3.2%,-6.4%,6.7%[38.3 µM],6.5%,22.4µM*
N#CCCn1c(=O)c(-c2ccccc2)nc2cnc(N3CCNCC3)nc21,nt,?,?,-2.4%,?
COc1ccc2[nH]c(C)c(CCN(Cc3cccs3)C(=S)Nc3ccc(F)cc3)c2c1,?,-16.7%,43.1%[38.3 µM],2.7%,17.8µM*
CCc1n[nH]c2c1/C(=N\O)CC(c1ccccc1)C2 (stereo not given),?,3.98µM*,7.9%[38.3 µM],-0.1%,-8.0%
C=CCSC1=NC(=O)/C(=C/c2cccs2)S1,?,31.6µM*,-5.3%,-1.5%,?
CCN(CC)c1ccc(/C=C/C(=O)c2ccc(Br)cc2)cc1,-24.2%,-3.7%,1.4%,2.2%,?
Cc1cccc(NC(=O)CS(=O)(=O)c2cccc3nsnc23)c1,12.4%[46 µM],nt,nt,nt,nt
CSCCn1c(C(C)(C)C)cc(C(=O)O)c1C,nt,nt,nt,nt,-0.9%
CCOc1cccc(/C(O)=C2/C(=O)C(=O)N(CCN3CCOCC3)C2c2ccncc2)c1 (stereo not given),nt,nt,-3.8%,-3.3%,22.4µM*
O=C1N=C(N2CCC(Cc3ccccc3)CC2)S/C1=C/c1cn[nH]c1-c1ccccc1,6.9%,25.1µM*,9.4%[38.3 µM],-0.8%,-8.1%
COCCN(C(=O)Cc1cccs1)C(C(=O)NCc1ccc(OC)cc1)c1ccccc1 (stereo not given),-9.6%,-6.2%,41.6%[38.3 µM],2.7%,25.1µM*
C=CCn1c(SCC(=O)c2ccc(OC)cc2)nnc1-c1ccc2c(c1)OCO2,3.1%,-13.6%,5.9%,12.4%,-1.3%
Cc1c(Br)c([N+](=O)[O-])nn1CCCC(=O)Nc1sc2c(c1C#N)CCC2,?,12.6µM*,4.8%,-0.1%,10µM*
CCCCNC(=O)Cn1cnc2c(cnn2-c2ccc(C)c(C)c2)c1=O,?,-25.1%,?,-2.7%,15.8%
c1cc2c(cc1-c1csc(NNC3=NCCCCC3)n1)OCCO2,7.7%[46 µM],nt,6.9%,-1.3%,20µM*
O=CCCCC=O,?,-3.0%,-10.7%,nt,-1.1%
CCC(=O)N1CCN(c2ccc(NC(=O)c3ccc([N+](=O)[O-])o3)cc2Cl)CC1,nt,nt,29.3%,-1.0%,14.1µM*
CC(C)[C@H](NC(=O)c1ccco1)C(=O)OCC(=O)N1CC(=O)Nc2ccccc21,1.8%[46 µM],nt,-6.3%,2.7%,14.1µM*
CN(C)S(=O)(=O)c1cccc2c1C(=O)c1ccccc1C2=O,-5.1%,-9.5%,-2.7%,-7.3%,?
SMILES,Lamin A splicing,HPGD block,IMPase Li inh,Luc counter,ALDH1A1 block
CCOC(=O)c1sc(NC(=O)c2sccc2C)cc1C,-18.5%,?,-3.0%[38.3 µM],11.2µM*,?
CCN1CCN(CCCNC(=O)C2c3ccccc3C(=O)N(c3ccc(OC)cc3)C2c2ccc(OC)cc2)CC1 (stereo not given),-0.3%[46 µM],nt,8.2%,-2.9%,6.6%
CCOc1ccc2nc(-c3cc(NC(C)=O)ccc3O)sc2c1,nt,nt,10µM*,-0.5%,-2.0%
CCN(CC)CCCNC(=O)C1CCN(C(=O)c2cc3sccc3n2Cc2ccc(F)cc2)CC1,4.9%,2.2%,20.9%[38.3 µM],-3.5%,?
CCOC(=O)C1=C(c2ccccc2)NC(=S)NC1C (stereo not given),7.1%,-7.7%,2.6%[38.3 µM],-1.0%,2µM*
CC(=O)N1CCC2(CCCN(C(=O)Nc3cccc(C#N)c3)C2)CC1,nt,-4.0%,-4.2%,-2.6%,-4.6%
